Screens as filed in PubChem BioAssay.
Anthrax LF prot: inhibitors of Bacillus anthracis lethal factor protease. P15917. multiplex microsphere protease cleavage assay, LF. inhibition, % at 10 µM. hit rate 0.12% among 360,000. AID 588501; further: plate controls were buffer without enzyme for full effect and enzyme alone for no effect
Target sequence (P15917 whole entry, looked up): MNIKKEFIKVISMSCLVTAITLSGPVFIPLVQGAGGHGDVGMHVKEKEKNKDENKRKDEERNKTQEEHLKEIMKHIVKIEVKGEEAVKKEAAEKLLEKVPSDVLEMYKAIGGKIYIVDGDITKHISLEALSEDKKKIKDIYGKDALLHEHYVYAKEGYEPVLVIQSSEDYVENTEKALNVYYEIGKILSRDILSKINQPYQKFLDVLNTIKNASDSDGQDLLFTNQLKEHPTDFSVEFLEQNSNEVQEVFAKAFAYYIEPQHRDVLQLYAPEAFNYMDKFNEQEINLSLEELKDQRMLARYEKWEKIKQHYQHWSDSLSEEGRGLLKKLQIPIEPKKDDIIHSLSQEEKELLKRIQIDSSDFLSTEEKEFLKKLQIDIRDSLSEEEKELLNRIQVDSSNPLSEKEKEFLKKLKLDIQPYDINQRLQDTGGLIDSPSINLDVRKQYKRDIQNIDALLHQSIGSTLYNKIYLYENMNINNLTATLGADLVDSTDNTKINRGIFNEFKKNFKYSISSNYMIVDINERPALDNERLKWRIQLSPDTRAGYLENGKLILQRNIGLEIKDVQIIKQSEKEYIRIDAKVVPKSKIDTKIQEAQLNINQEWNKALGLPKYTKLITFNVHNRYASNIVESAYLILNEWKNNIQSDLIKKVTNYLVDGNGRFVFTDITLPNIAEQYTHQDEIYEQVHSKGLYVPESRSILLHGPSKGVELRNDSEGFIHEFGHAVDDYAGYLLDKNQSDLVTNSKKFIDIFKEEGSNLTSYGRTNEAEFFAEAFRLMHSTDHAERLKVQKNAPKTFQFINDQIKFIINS
Bead autofluor: counter-screen for toxin protease inhibitors: compound fluorescence; compound autofluorescence counterscreen, microsphere flow cytometry; stronger effect = higher value; fluorescence intensity (no concentration beside the values); hit rate 3.1% among 360,000; in the data active means fluorescence intensity above about 16000; inconclusive means no clear call, values can overlap the other calls
BoNT-F LC inh: blocks Botulinum neurotoxin F light chain protease | Multiplex microsphere protease cleavage assay, flow cytometry | inhibition, % at 10 µM | hit rate 0.22% among 360,000 | AID 588497; in the data active means inhibition above about 35%, passing the limit was not always enough; inconclusive means no clear call, values can overlap the other calls; further: plate controls were buffer without enzyme for full effect and enzyme alone for no effect
BoNT A protease: inhibitors of Botulinum neurotoxin A light chain protease. multiplex microsphere protease substrate cleavage, flow cytometry. AID 588499. hit rate 0.17% among 360,000. inhibition, % at 10 µM; further: plate controls were buffer without enzyme for full effect and enzyme alone for no effect
CCHF vOTU inh: blocks the CCHF virus ovarian tumor domain protease | CCHFV vOTU protease, Pep-AMC fluorescence | inhibition, % at 11.5 µM | hit rate 0.55% among 370,000 | AID 651958; in the data active means inhibition above about 30%; further: 0% = vehicle wells with enzyme and 100% = no enzyme wells
SARS 3CLpro inh: SARS-CoV 3CLpro protease inhibition. recombinant SARS-CoV 3CLpro, quenched FRET peptide cleavage. inhibition, % at 6 µM. P0C6X7. hit rate 0.14% among 290,000; in the data active means inhibition above about 12%
An asterisk follows results filed as active; ? = inconclusive; . = no result given; ! = not confirmed by another sample. Most compounds without a hit are left out; they make up all but 3.9% or so of the library. Unless noted, no stated cut-off is given here; in the data, active means inhibition above about 30%; inconclusive means no clear call, values can overlap the other calls; inactive means below that.

SMILES	Anthrax LF prot	Bead autofluor	BoNT-F LC inh	BoNT A protease	CCHF vOTU inh	SARS 3CLpro inh
Cc1cc(C(=O)NCc2ccco2)no1	-0.7	22251*	4.4	2.9	-12.4	-2.9
COC(=O)C1CN(Cc2cn(Cc3ccc(F)cc3)nn2)CCS(=O)(=O)N1Cc1ccc(C)cc1 (centres undefined)	.	.	.	.	-5.8	.
Cc1ccc(CSc2nnc(C(F)(F)F)n2Cc2ccc(F)cc2)cc1	0.8	9775	7.1	0.7	.	4.5
O=C1CCC2c3ccc4ccccc4c3CCN12 (centres undefined)	2.6	20473*	-4.2	-1.6	4.1	-4.5
Cc1cc(C)c(C(=O)N2CCC3(CC2)OCCO3)c(C)c1	5.1	3972	25.5	-2.3	-8.0	2.8
Cc1ccc(C(C(=O)NC2CCCCC2)N2CCCC2)cc1 (centres undefined)	-1.8	3664	35.5*	0.3	5.9	-2.8
Cc1cc(N2C(=O)C3C4c5ccccc5C(c5ccccc54)C3C2=O)no1 (centres undefined)	-3.4	21886*	2.9	2.3	-3.2	5.1
O=C(NC1CCCCN(Cc2cccc(Cl)c2)C1=O)c1cccc(C(F)(F)F)c1 (centres undefined)	.	.	.	.	8.4	.
CCOC(=O)c1c(C)c(C(=O)NC2CCCCCC2)c(C)n1C	2.7	21622*	5.1	?	-18.4	-2.4
COc1ccc(C)cc1NC(=O)C1CC(=O)OC12CCCCC2 (centres undefined)	-0.7	22901*	-0.9	-1.0	-0.3	1.9
CC(C)C1Cc2c(C#N)c(N)sc(=S)c2CO1 (centres undefined)	47.1*	4054	0.0	72.2*	13.3	-0.1
COc1ccc(C(C(=O)NC2CCCC2)N(C(=O)c2snc(-c3ccc(F)cc3)c2N)c2ccc(OC)cc2)cc1 (centres undefined)	0.5	21490*	0.1	-1.3	1.9	2.0
NC(=O)CSc1nnc(Cc2cccs2)n1C1CCCCC1	3.0	19288*	0.5	2.1	-8.8	-0.5
O=S1(=O)c2ccc(N3CCCC3)cc2Oc2ccccc2CN1Cc1cn(Cc2ccccc2C(F)(F)F)nn1	.	.	.	.	5.8	.
COc1ccc(CCC[C@@H](CCC(=O)N(c2ccccc2)c2ccccc2)CCc2ccccc2)cc1	.	.	.	.	4.6	.
Cc1cc2n(n1)C(c1cn(-c3ccccc3)nc1C)Nc1ccccc1-2 (centres undefined)	-1.4	22907*	-1.3	?	-0.4	3.0
COc1cccc(CSc2nc3sc(C)c(C)c3c(=O)n2Cc2ccco2)c1	-12.0	19855*	8.2	5.8	7.3	-4.3
Cc1ccc(-c2csc3nc(C)n(-n4c(C)ccc4C)c(=O)c23)o1	-1.6	3228	-7.8	-0.1	0.5	-8.3
FC(F)(F)c1cccc(CON=C2CCN(c3ncc(C(F)(F)F)cc3Cl)CC2)c1	1.3	19810*	-1.1	0.3	-1.1	-0.1
CCOC(=O)Cc1nc(N2CCN(Cc3cccc4c3OCO4)CC2)c2c(C)c(C(=O)OCC)sc2n1	.	.	.	.	2.6	.
CCCCC(=O)N1CCN(C(=O)c2ccc3c(c2)nc(C)n3C2CCCC2)CC1	.	.	.	.	8.9	.
O=C(CCCn1c(=O)c2sccc2n(CC(=O)NCc2ccco2)c1=O)NCc1ccco1	1.6	20462*	2.7	?	-13.4	0.1
O=C(Nc1ccccc1)C1Cc2ccccc2CN1C(=O)c1ccco1 (centres undefined)	14.2	8551	2.7	1.2	10.5	-1.1
CC1CN(C(=O)CN2C(=O)NC3(CCCCCC3)C2=O)CC(C)O1 (centres undefined)	-2.7	24732*	-4.1	-1.8	10.1	4.3
Cc1ccccc1CNC(=O)Cc1cccs1	-2.2	2431	-0.2	0.6	9.5	4.2
SMILES	Anthrax LF prot	Bead autofluor	BoNT-F LC inh	BoNT A protease	CCHF vOTU inh	SARS 3CLpro inh
O=C(NC1CCCCN(Cc2ccc(OC(F)(F)F)cc2)C1=O)c1cccc(C(F)(F)F)c1 (centres undefined)	.	.	.	.	25.4	.
O=C1CC(c2ccco2)CC(O)=C1C=Nc1ccc(Br)cc1 (centres undefined)	-3.5	4173	-7.1	0.1	6.6	2.0
O=C(c1cnc(-c2ccc(Cl)cc2)s1)c1ccc(Cl)cc1Cl	3.4	16515*	-2.1	2.0	.	3.5
CC(NS(C)(=O)=O)C(c1cccs1)N1CCN(C)CC1 (centres undefined)	-2.8	16401*	2.3	-0.3	-0.1	-1.3
Cc1cn(C(=O)c2ccccc2)c(=S)n1-c1ccc(Cl)cc1	-3.1	17230*	-1.7	-1.6	2.1	4.1
O=C(N[C@H](Cc1ccccc1)C(=O)NCC1CCCO1)[C@H]1O[C@@H](n2ccc(=O)[nH]c2=O)[C@H](O)[C@@H]1O (some centres undefined)	.	.	.	.	6.0	.
CC(C)CC(=O)Nc1nnn(C)n1	-7.1	18519*	6.6	4.4	1.4	0.0
Cn1nnnc1SCc1ccc(C(=O)Nc2nccs2)cc1	-3.1	24214*	-1.7	-2.5	-1.2	-2.6
O=C(c1ccc(-c2ccc([N+](=O)[O-])cc2)o1)N1CCCCC1	0.1	2824	-5.1	1.8	24.2	-9.3
COc1ccc(CN(CCN2CCOCC2)C(=O)c2cc(F)ccc2F)cc1OC	.	.	.	.	0.1	.
COC(=O)[C@]12C[C@H](CC(=O)N3CCC(c4ccccc4)CC3)C(=O)N(CCC3=CCCCC3)C1=C[C@H](COCc1ccccc1)O[C@@H]2C	.	.	.	.	17.2	.
CCOC(=O)c1sc(N)c(C#N)c1COC(=O)CNC(=O)c1cc(OC)c(OC)c(OC)c1	-5.2	16372*	-4.8	0.0	4.7	1.0
CCc1cccc(C)c1NC(=O)c1cccnc1	31.2*	3027	?	4.9	-4.0	3.2
O=C1N/C(=C\c2ccc(O)cc2)C(=O)c2ccccc21	-8.2	19019*	5.3	4.6	.	3.1
O=C(O)/C=C1\NC(=O)c2ccccc21	1.4	4999	-22.0	-0.8	9.1	-1.2
COC(=O)Cc1cc(=O)[nH]c(/N=C(\N)Nc2ccc(C)cc2C)n1	5.6	3049	4.7	0.2	-13.0	2.0
COc1cccc(N2CCN(C(=S)NCc3ccco3)CC2)c1	-6.2	16347*	-4.3	-1.4	-2.4	-3.1
COc1ccc(N(CC(O)CN2C(=O)NC(C)(C)C2=O)S(=O)(=O)c2ccccc2)cc1 (centres undefined)	-0.5	23290*	-1.5	-0.7	-1.1	0.0
CCn1c(SCC(=O)c2ccc(-c3ccccc3)cc2)nnc1-c1ccccc1OC	.	.	.	.	9.7	.
O=C(CSc1nc2c(c(=O)[nH]1)CCC2)Nc1ccc(F)cc1	-2.5	4196	-12.3	-1.4	-13.5	-6.7
CCCCCn1nnnc1C1(C)CN(S(C)(=O)=O)CC(=O)N1Cc1ccco1 (centres undefined)	.	.	.	.	7.1	.
O=C(O)c1cccc(-n2cccc2/C=C2\NC(=O)N(Cc3ccc(F)cc3)C2=O)c1	-0.6	2120	1.9	0.4	8.7	3.8
COc1cc2ccccc2cc1C(=O)Nc1ccc(Cc2ccncc2)cc1	-0.7	21333*	-2.4	-1.0	10.4	1.5
Cc1cccc(NC(=O)NCc2ccc3c(c2)OCO3)c1	-4.0	?	-3.6	-1.3	8.2	3.2
CCOc1ccc(-c2cc(C(=O)OC)c3n(c2=O)CCC3)cc1	.	.	.	.	-9.8	.
